An excerpt weighted towards active compounds, which were near 0.82% of everything screened.
PrPC TRFRET: reduces human prion protein on the cell surface; 370,000 tested, 0.43% active; AID 720596; cell surface PrPC, TR-FRET read-out; inhibition, % at 13.8 µM; P04156; in the data active = inhibition above about 24%; note: 0% = median of the test wells and 100% = reference compound wells
TcdB GH inh: TcdB glycohydrolase inhibition; 350,000 tested, 0.24% active; TcdB glycohydrolase enzymatic assay, plate reader; AID 652162; inhibition, % at 9.99 µM; in the data active = inhibition above about 10%
VHR inh abs: DUSP3 (human) phosphatase inhibition; P51452; recombinant VHR phosphatase, pNPP absorbance; inhibition, % at 13.3 µM; 290,000 tested, 0.52% active; AID 1654; in the data active = inhibition above about 50%
Target sequence (P51452 whole entry, looked up): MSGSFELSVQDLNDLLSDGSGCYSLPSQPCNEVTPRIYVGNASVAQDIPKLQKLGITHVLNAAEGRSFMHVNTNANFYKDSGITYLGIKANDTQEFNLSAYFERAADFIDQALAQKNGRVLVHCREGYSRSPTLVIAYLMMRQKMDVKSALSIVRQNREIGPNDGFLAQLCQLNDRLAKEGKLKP
* = called active by the depositor.

CCOC(=O)c1sc2nc(OCCN3CCOCC3)cc(C)c2c1N was read as PrPC TRFRET -11 and TcdB GH inh 12*.
Screening COc1ccc(S(=O)(=O)N(C)C[C@@H]2Oc3ccc(NC(=O)Nc4cccc5ccccc45)cc3CC(=O)N([C@@H](C)CO)C[C@@H]2C)cc1 returned TcdB GH inh 0.
`C[C@@H]1CCCCO[C@@H](CN(C)C(=O)c2ccccc2)[C@H](C)CN([C@@H](C)CO)C(=O)c2cc(NC(=O)NC3CCCCC3)ccc2O1` gave TcdB GH inh -1.
For Cc1ccc(S(=O)(=O)Nc2ccccc2C(=O)Nc2nc(-c3ccc(F)cc3)cs2)cc1 the results were PrPC TRFRET 24, TcdB GH inh -1 and VHR inh abs 2.
For O=C(NNc1ccccn1)C(c1ccccc1)c1ccccc1 the results were PrPC TRFRET -5, TcdB GH inh 1 and VHR inh abs 15.
Cc1ccc(-c2nc(-c3ccncc3)no2)cc1Cl was read as PrPC TRFRET 3, TcdB GH inh -2 and VHR inh abs 49.
`CCOc1ccccc1NCc1cc(=O)oc2cc(C)c(O)cc12` gave PrPC TRFRET -5, TcdB GH inh 0 and VHR inh abs 55*.
CC1(C)CC(=O)C(C(O)c2cccc([N+](=O)[O-])c2)C(C)(C)N1 (configuration not stated) was read as PrPC TRFRET 0, TcdB GH inh 0 and VHR inh abs 51*.
`COc1cc(CNCCc2c[nH]c3ccccc23)cc(OC)c1OC` gave PrPC TRFRET -8 and TcdB GH inh 1.
Screening Cc1ccc(S(=O)(=O)N(C)S(=O)(=O)c2ccc(C#N)cc2)cc1 returned VHR inh abs 53*.
CCOc1ccc(N=CC2=C(O)CC(C)(C)CC2=O)cc1 was read as PrPC TRFRET 4 and VHR inh abs -7.
`COc1ccc(S(=O)(=O)N(C)C[C@H]2OCCCC[C@H](C)Oc3ccc(NC(=O)Nc4ccc5c(c4)OCO5)cc3C(=O)N([C@H](C)CO)C[C@H]2C)cc1` gave TcdB GH inh 1.
O=C(CCn1cnc2ccccc21)N/N=C/c1ccc(O)cc1 was read as PrPC TRFRET -5, TcdB GH inh 14* and VHR inh abs -1.
Screening Cc1ccc2c(c1)-c1ncc(C(=O)c3cc(Br)ccc3O)cc1CO2 returned PrPC TRFRET -7, TcdB GH inh 0 and VHR inh abs 56*.
`CCOC(=O)c1c(C)c(P(=S)(N2CCOCC2)N2CCOCC2)n(C)c1C` gave PrPC TRFRET 4 and VHR inh abs 19.
`COCC(=O)N(C)C[C@@H]1Oc2ncc(-c3ccc(F)cc3)cc2C(=O)N([C@H](C)CO)C[C@H]1C` gave TcdB GH inh 1.
`CN(C)c1ccc(Nc2ncnc3ccc(Br)cc23)cc1` gave PrPC TRFRET 2, TcdB GH inh -4 and VHR inh abs 27.
CC1CCCCN1CCCNC(=O)c1ccc(Br)cc1 (configuration not stated) was read as PrPC TRFRET -4, TcdB GH inh -1 and VHR inh abs 58*.
O=C(O)C1CC=CCC1C(=O)Nc1ccccc1 (configuration not stated) was read as PrPC TRFRET 8 and VHR inh abs 17.
Cc1csc(NC(=O)Cn2nc(C)c([N+](=O)[O-])c2C)n1 was read as PrPC TRFRET -3, TcdB GH inh 1 and VHR inh abs 26.
Screening CCOC(=O)CSc1nc2ccccc2c(=O)n1CC returned PrPC TRFRET -3 and VHR inh abs 4.
`Cc1ccc(S(=O)(=O)N2C(=O)CCC2C(=O)N2CCCCC2)cc1` (configuration not stated) gave PrPC TRFRET -6, TcdB GH inh 0 and VHR inh abs 52*.
CC(C)C(=O)c1cc2c(cc1NC(=O)c1ccccc1)OCCO2 was read as PrPC TRFRET 3 and VHR inh abs 29.
CC(C)OC(=O)CC(=O)CSc1nc2c(c(-c3cccs3)c1C#N)CCC2 was read as PrPC TRFRET -1, TcdB GH inh 1 and VHR inh abs 8.
For Cc1ccc(S(=O)(=O)Nc2cccc3c2O[C@H](CN(C)S(=O)(=O)c2ccccc2)[C@@H](C)CN([C@H](C)CO)C3=O)cc1 the results were TcdB GH inh 0.
O=c1c2ccccc2nc2c3ccccc3c(NCc3cccnc3)nn12 was read as PrPC TRFRET -1, TcdB GH inh -1 and VHR inh abs 26.
`O=C1/C(=C/c2ccc(Br)cc2)Oc2cc(O)ccc21` gave PrPC TRFRET 1, TcdB GH inh 0 and VHR inh abs 20.
For CC(C)NC(=O)N(C)C[C@@H]1Oc2cc(C3=CCCC3)ccc2S(=O)(=O)N([C@H](C)CO)C[C@H]1C the results were TcdB GH inh -1.
Screening Cc1ccc(N/C(N)=N/c2nc(C)cc(N3CCCCC3)n2)c(C)c1 returned PrPC TRFRET 45*, TcdB GH inh 2 and VHR inh abs 5.
`CCOc1ccc(-c2n[nH]c(=S)o2)cc1` gave PrPC TRFRET 2, TcdB GH inh 1 and VHR inh abs 33.
Screening Cc1cc(NC(=O)CC(C)C)c(=O)n(Cc2c(F)cccc2Cl)c1 returned PrPC TRFRET -2, TcdB GH inh 0 and VHR inh abs 54*.
For Cc1ccc(NC(=S)c2nc3ccccc3[nH]2)c(C)c1 the results were PrPC TRFRET 3 and VHR inh abs 4.
`C[C@H](CO)N1C[C@H](C)[C@H](CN(C)Cc2ccc(C(=O)O)cc2)Oc2ccc(NC(=O)C3CC3)cc2C1=O` gave TcdB GH inh 0.
CCCNC(=O)Nc1ccc2c(c1)OC[C@H](C)N(CCC)C[C@@H](C)[C@H](OC)CN(C)C2=O was read as TcdB GH inh 0.
O=C(CSc1nc2ccccc2c(=O)[nH]1)NC1CCCCC1 was read as PrPC TRFRET 14.
C[C@H]1CN([C@@H](C)CO)S(=O)(=O)c2ccc(-c3cccnc3)cc2O[C@@H]1CN(C)C(=O)C1CCCCC1 was read as TcdB GH inh 2.
For COc1ccc2c3c([nH]c2c1)[C@@H](CO)N(C(=O)CN1CCOCC1)CC31CCN(C(=O)NC(C)C)CC1 the results were TcdB GH inh -6.
`Cc1cccc(C(=O)NC2CCCc3ccccc32)c1` (configuration not stated) gave PrPC TRFRET 0, TcdB GH inh 0 and VHR inh abs 11.
`COc1ccc(S(=O)(=O)N(C)C[C@H]2Oc3c(NC(=O)NC(C)C)cccc3C(=O)N([C@@H](C)CO)C[C@H]2C)cc1` gave TcdB GH inh 0.
`Cc1ccc(S(=O)(=O)Nc2ccc3c(c2)C(=O)N([C@@H](C)CO)C[C@H](C)[C@H](CN(C)C(=O)NC(C)C)O3)cc1` gave TcdB GH inh -7.
Cn1cc(C(CO)Cc2ccccc2)c2ccccc21 (configuration not stated) was read as PrPC TRFRET 0 and TcdB GH inh 20*.
Screening CCOc1ccc(-c2c(C)n(-c3ccc(OCC)cc3)c3[n+]2CCCCC3)cc1 returned PrPC TRFRET 28*, TcdB GH inh 0 and VHR inh abs 17.
C=C1C(=O)c2sccc2C(c2ccc(OC)c(OC)c2)C1COC(C)=O (configuration not stated) was read as PrPC TRFRET 96* and TcdB GH inh -4.

Source: PubChem BioAssay
